Data from PubChem BioAssay (EPA / NIEHS).
Some structures have more than one record in an assay (separate samples or runs), and their calls can disagree. Activity calls are given as the source filed them. The calls were made as follows: active = hit-call score of the fitted dose curve at least 0.9, where 1 is the maximum; inactive = score below 0.9.

How the values were obtained:
[1] = read-out: Intercellular Adhesion Molecule 1 (ICAM1), ICAM1 (gene 3383); assay: BSK_BE3C_ICAM1: BioMAP Diversity Plus: BE3C Assay for Intercellular Adhesion Molecule 1 (ICAM1) Biomarker Activity (AID 2284278); details: primary human bronchial epithelial cells
Outline: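 Primary human bronchial epithelial cells were exposed to compound for 24 h, after which cell-surface ICAM-1 was quantified by ELISA. Activity was fitted in the gain-of-signal direction against DMSO as negative control and baseline.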

[2] = read-out: Interferon-inducible T-cell alpha chemoattractant (ITAC), CXCL11 (gene 6373); assay: BSK_BE3C_ITAC: BioMAP Diversity Plus: BE3C Assay for Interferon-inducible T-cell alpha chemoattractant (ITAC) Biomarker Activity (AID 2284279); details: primary human bronchial epithelial cells
Outline: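 ELISA read-out of I-TAC after 24 h chemical dosing of human lung primary bronchial epithelial cells; gain-of-signal fit vs DMSO baseline. Parallel SRB total-protein staining (0.1% SRB, 10% TCA fixation, 560 nm) assessed cytotoxicity.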

[3] = read-out: Interleukin-8 (IL8), CXCL8 (gene 3576); assay: BSK_BE3C_IL8: BioMAP Diversity Plus: BE3C Assay for Interleukin-8 (IL8) Biomarker Activity (AID 2284280); details: primary human bronchial epithelial cells
Outline: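 IL-8 signal gain, normalised to DMSO vehicle, was scored after a 24 h chemical exposure of primary human bronchial epithelial cells, with detection by ELISA.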

[4] = read-out: Interleukin-8 (IL8), CXCL8 (gene 3576); assay: BSK_MyoF_IL8: BioMAP Diversity Plus: MyoF Assay for Interleukin-8 (IL8) Biomarker Activity (AID 2284261); details: primary human lung fibroblasts
Outline: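 Human lung fibroblast (MyoF system) cultures dosed for 24 h, then IL-8 measured by ELISA. Response taken relative to DMSO; parallel SRB total-protein staining for cytotoxicity.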

[5] = read-out: Decorin, DCN (gene 1634); assay: BSK_MyoF_Decorin: BioMAP Diversity Plus: MyoF Assay for Decorin Biomarker Activity (AID 2284265); details: primary human lung fibroblasts
Outline: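 Human lung fibroblast cultures were dosed for 24 h, and decorin was then measured by ELISA. Parallel cultures were stained with sulforhodamine B for total protein as a cytotoxicity check. Gain of signal was fitted relative to DMSO.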

[6] = BSK_MyoF_SRB: Viability Assessment in the BioMAP Diversity Plus: MyoF Assay (AID 2284267); details: primary human lung fibroblasts;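 also: total protein by SRB absorbance in parallel cultures as cytotoxicity measure; cells assessed 24 h after compound addition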
Outline: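 Human lung fibroblasts dosed with chemical and assessed 24 h later for overt cytotoxicity in parallel cultures. Total protein quantified by sulforhodamine B staining (0.1% SRB after 10% TCA fixation), read at 560 nm, analysed in positive direction versus DMSO baseline.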

[7] = read-out: Matrix Metallopeptidase 1 (MMP1), MMP1 (gene 4312); assay: BSK_MyoF_MMP1: BioMAP Diversity Plus: MyoF Assay for Matrix Metallopeptidase 1 (MMP1) Biomarker Activity (AID 2284268); details: primary human lung fibroblasts
Outline: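 Human lung fibroblast primary cells; MMP1 measured by ELISA 24 h after dosing, fitted in the positive direction relative to DMSO. Parallel SRB staining (0.1%, after 10% TCA fixation, 560 nm) assesses overt cytotoxicity.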

[8] = read-out: TIMP metallopeptidase inhibitor 1 (TIMP1), TIMP1 (gene 7076); assay: BSK_MyoF_TIMP1: BioMAP Diversity Plus: MyoF Assay for TIMP metallopeptidase inhibitor 1 (TIMP1) Biomarker Activity (AID 2284269); details: primary human lung fibroblasts
Outline: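 ELISA read-out of TIMP-1 from primary human lung fibroblast cultures 24 h after compound dosing; gain of signal relative to DMSO vehicle baseline defines activity.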

[9] = read-out: CD90, THY1 (gene 7070); assay: BSK_BF4T_CD90: BioMAP Diversity Plus: BF4T Assay for CD90 Biomarker Activity (AID 2284262); details: primary human bronchial epithelial cells with fibroblasts
Outline: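 Co-culture of human bronchial epithelial cells and dermal fibroblasts, 24 h compound exposure. Cell-surface CD90 measured by ELISA relative to DMSO; parallel SRB total-protein staining for cytotoxicity.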

[10] = read-out: Interleukin-8 (IL8), CXCL8 (gene 3576); assay: BSK_BF4T_IL8: BioMAP Diversity Plus: BF4T Assay for Interleukin-8 (IL8) Biomarker Activity (AID 2284263); details: primary human bronchial epithelial cells with fibroblasts
Outline: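 Human bronchial epithelial cells with dermal fibroblasts co-culture; IL-8 measured by ELISA 24 hours after dosing, fitted vs DMSO. Cytotoxicity tracked in parallel cultures by SRB total-protein staining.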

[11] = read-out: Interleukin-1 alpha (IL1a), IL1A (gene 3552); assay: BSK_BF4T_IL1a: BioMAP Diversity Plus: BF4T Assay for Interleukin-1 alpha (IL1a) Biomarker Activity (AID 2284264); details: primary human bronchial epithelial cells with fibroblasts
Outline: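 Human bronchial epithelial cells co-cultured with dermal fibroblasts, dosed and read at 24 h. Secreted/surface IL-1α quantified by ELISA; gain-of-signal fitted relative to DMSO baseline. Parallel SRB total-protein staining tracked cytotoxicity.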

[12] = read-out: Matrix Metallopeptidase 1 (MMP1), MMP1 (gene 4312); assay: BSK_BF4T_MMP1: BioMAP Diversity Plus: BF4T Assay for Matrix Metallopeptidase 1 (MMP1) Biomarker Activity (AID 2284270); details: primary human bronchial epithelial cells with fibroblasts
Outline: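 Co-culture of human bronchial epithelial cells and dermal fibroblasts; MMP-1 levels measured by ELISA 24 hours after chemical dosing, relative to DMSO. Cytotoxicity checked in parallel cultures by SRB total-protein staining.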

[13] = read-out: Matrix Metallopeptidase 3 (MMP3), MMP3 (gene 4314); assay: BSK_BF4T_MMP3: BioMAP Diversity Plus: BF4T Assay for Matrix Metallopeptidase 3 (MMP3) Biomarker Activity (AID 2284271); details: primary human bronchial epithelial cells with fibroblasts
Outline: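 Co-culture of human bronchial epithelial cells and dermal fibroblasts dosed 24 h; MMP-3 measured by ELISA, positive-direction fit versus DMSO. Cytotoxicity tracked by SRB total-protein staining (560 nm) in parallel cultures.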

[14] = read-out: Tissue plasminogen activator (tPA), PLAT (gene 5327); assay: BSK_BF4T_tPA: BioMAP Diversity Plus: BF4T Assay for Tissue plasminogen activator (tPA) Biomarker Activity (AID 2284272); details: primary human bronchial epithelial cells with fibroblasts
Outline: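 tPA level quantified by ELISA at 24 h post-treatment in bronchial epithelial/dermal fibroblast co-cultures, gain of signal scored against DMSO baseline. Parallel cultures stained with 0.1% SRB (560 nm) to flag overt cytotoxicity.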

[15] = BSK_BF4T_SRB: Viability Assessment in the BioMAP Diversity Plus: BF4T Assay (AID 2284274); details: primary human bronchial epithelial cells with fibroblasts
Outline: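 Co-culture of human bronchial epithelial cells and dermal fibroblasts (BioMAP BF4T) exposed 24 h. Total protein by sulforhodamine B staining (0.1% SRB after 10% TCA fixation, 560 nm) in parallel cultures; fitted vs DMSO.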

[16] = read-out: urokinase Plasminogen Activator (uPA), PLAU (gene 5328); assay: BSK_BF4T_uPA: BioMAP Diversity Plus: BF4T Assay for urokinase Plasminogen Activator (uPA) Biomarker Activity (AID 2284275); details: primary human bronchial epithelial cells with fibroblasts
Outline: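 Co-culture of human bronchial epithelial cells and dermal fibroblasts; uPA quantified by ELISA 24 hours after dosing, fitted relative to DMSO. Parallel SRB total-protein staining assessed overt cytotoxicity.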

[17] = read-out: Matrix Metallopeptidase 9 (MMP9), MMP9 (gene 4318); assay: BSK_BF4T_MMP9: BioMAP Diversity Plus: BF4T Assay for Matrix Metallopeptidase 9 (MMP9) Biomarker Activity (AID 2284276); details: primary human bronchial epithelial cells with fibroblasts
Outline: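 Co-culture of human bronchial epithelial cells and dermal fibroblasts dosed for 24 h; MMP-9 quantified by ELISA and fitted upward versus DMSO. Cytotoxicity monitored in parallel cultures by SRB total-protein staining at the biomarker time point.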

[18] = read-out: Interleukin-8 (IL8), CXCL8 (gene 3576); assay: BSK_IMphg_IL8: BioMAP Diversity Plus: IMphg Assay for Interleukin-8 (IL8) Biomarker Activity (AID 2284277); details: primary human endothelial cells with macrophages
Outline: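 Co-culture of human venular endothelial cells and macrophages exposed to chemicals for 24 h; IL-8 quantified by ELISA and compared against the DMSO baseline, with SRB total-protein staining in parallel cultures for cytotoxicity.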

Measured: AC50

CCCCC(CC)COP(=O)(O)OCC(CC)CCCC (stereo unspecified)
active: [1] 29 µM | [2] 28.9 µM
inactive: [1] | [3]

CCCCCCC(C)OC(=O)CCCCC(=O)OC(C)CCCCCC (stereo unspecified)
inactive: [4] | [5] | [6] | [7] | [8]

CO[Si](OC)(c1ccccc1)c1ccccc1
active: [6] 29.4 µM | [7] 28.9 µM
inactive: [4] | [5] | [8]

O=C(O)C(F)(F)C(F)(F)C(F)(F)C(F)(F)F
inactive: [4] | [9] | [10] | [11] | [5] | [6] | [7] | [8] | [12] | [13] | [14] | [15] | [16] | [17] | [18] | [1] | [2] | [3]

O=C(O)C(F)(F)C(F)(F)F
active: [3] 26.1 µM
inactive: [4] | [9] | [10] | [11] | [5] | [6] | [7] | [8] | [12] | [13] | [14] | [15] | [16] | [17] | [18] | [1] | [2] | [3]

CCCCOCCOCCOC(=O)CCCCC(=O)OCCOCCOCCCC
inactive: [4] | [5] | [6] | [7] | [8]

C=C(C)C(=O)OCC(F)(F)C(F)(F)C(F)(F)F
inactive: [4] | [9] | [10] | [11] | [5] | [6] | [7] | [8] | [12] | [13] | [14] | [15] | [16] | [17] | [18] | [1] | [2] | [3]

O=S(=O)(OCCOC(F)(F)F)C(F)(F)F
inactive: [4] | [9] | [10] | [11] | [5] | [6] | [7] | [8] | [12] | [13] | [14] | [15] | [16] | [17] | [18] | [1] | [2] | [3]

CCO[Si](CCC(F)(F)C(F)(F)C(F)(F)C(F)(F)C(F)(F)C(F)(F)F)(OCC)OCC
inactive: [4] | [9] | [10] | [11] | [5] | [6] | [7] | [8] | [12] | [13] | [14] | [15] | [16] | [17] | [18] | [1] | [2] | [3]

OCCCC(F)(F)C(F)(F)C(F)(F)F
inactive: [4] | [9] | [10] | [11] | [5] | [6] | [7] | [8] | [12] | [13] | [14] | [15] | [16] | [17] | [18] | [1] | [2] | [3]

NC(=O)C(F)(F)C(F)(F)C(F)(F)C(F)(F)F
inactive: [4] | [9] | [10] | [11] | [5] | [6] | [7] | [8] | [12] | [13] | [14] | [15] | [16] | [17] | [18] | [1] | [2] | [3]

CCCCCCCCCCCCCCCC[N+](C)(C)Cc1ccccc1
active: [4] 5.84 µM | [5] 9.35 µM | [6] 5.13 µM | [7] 2.7 µM | [8] 8.14 µM
